AHR act: AHR activators, primary screen, cell-based, luminescence, luciferase reporter, human | Aryl hydrocarbon receptor (Homo sapiens), P35869 | AHR-responsive luciferase reporter cells | activation, % at 5 µM | 320,000 tested, 2.5% active | AID 2796, 2010; in the data active means activation above about 47%;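 further: 0% = vehicle wells and 100% = reference agonist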
Target sequence (P35869 whole entry, looked up): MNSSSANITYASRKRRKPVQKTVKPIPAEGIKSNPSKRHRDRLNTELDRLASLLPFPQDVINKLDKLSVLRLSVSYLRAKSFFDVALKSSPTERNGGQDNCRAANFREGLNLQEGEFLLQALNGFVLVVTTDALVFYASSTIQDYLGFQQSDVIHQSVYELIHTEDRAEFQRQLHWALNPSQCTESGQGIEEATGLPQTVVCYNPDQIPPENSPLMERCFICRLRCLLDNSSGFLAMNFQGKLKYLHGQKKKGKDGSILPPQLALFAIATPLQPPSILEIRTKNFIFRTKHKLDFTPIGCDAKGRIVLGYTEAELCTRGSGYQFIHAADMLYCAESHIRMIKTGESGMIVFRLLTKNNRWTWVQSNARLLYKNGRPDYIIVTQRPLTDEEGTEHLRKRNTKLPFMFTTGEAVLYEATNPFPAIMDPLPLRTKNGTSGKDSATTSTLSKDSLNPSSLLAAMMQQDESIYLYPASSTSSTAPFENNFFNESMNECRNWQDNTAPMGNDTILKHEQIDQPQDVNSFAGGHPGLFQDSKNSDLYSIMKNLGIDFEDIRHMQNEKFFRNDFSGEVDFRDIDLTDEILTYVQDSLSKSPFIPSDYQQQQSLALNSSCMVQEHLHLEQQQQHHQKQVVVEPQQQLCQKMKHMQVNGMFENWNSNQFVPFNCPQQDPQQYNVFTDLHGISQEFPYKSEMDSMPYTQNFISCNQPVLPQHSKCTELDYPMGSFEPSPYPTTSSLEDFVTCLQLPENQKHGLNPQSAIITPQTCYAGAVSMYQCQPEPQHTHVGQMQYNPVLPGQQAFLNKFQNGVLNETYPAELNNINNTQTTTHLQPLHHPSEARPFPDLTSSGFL
Efflux pump inh: inhibitors of Candida efflux pumps in yeast, primary screen, S. cerevisiae, Nile Red, multiplex. S. cerevisiae Candida pump triplex. inhibition, % at 10 µM. 330,000 tested, 0.44% active. AID 485275, 2010;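 active means plate passing quality check with inhibition over a set limit, or well fluorescence over plate mean plus 4 SD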;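 further: Nile Red retained in pooled yeast measured as flow cytometry median fluorescence; 0% = buffer negative control and 100% = Enniatin B positive control; higher means more Nile Red kept so more efflux inhibition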
VLA-4 inh: inhibition in human VLA-4 binding assay, primary screen, VLA-4 allosteric modulator project, MLPCN library, flow cytometry, VLA-4 expressing cells | Integrin alpha-4 (Homo sapiens), P13612 | ligand binding flow cytometry | inhibition, % (about 7 µM as worked out from the volumes in the protocol) | 330,000 tested, 0.2% active; in the data active means inhibition above about 50%
ALR inh: inhibitors of human ALR sulfhydryl oxidase, primary screen, biochemical, H2O2 detection, HRP-luminol luminescence, single point | purified ALR, DTT oxidation | inhibition, % (concentration not given with the values) | 290,000 tested, 3.8% active | AID 485317, 2010;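 active means mean replicate inhibition above about 79%, with every replicate also reaching it, limit read from the data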
SUMO Mot1 rescue: yeast Mot1-301 growth rescue at high temperature, primary screen, SUMOylation pathway inhibitor project, S. cerevisiae, ATP luminescence, 38.5C | S. cerevisiae Mot1-301 growth rescue; percent above DMSO median, 100 means doubled | growth rescue, % at 18.8 µM | 320,000 tested, 1% active | AID 2716, 2010;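 active means every valid replicate shows activation above 250% relative to neutral control wells; inactive means the rest, any valid replicate at or below 250%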;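 further: OY570 slx delta 5 strain wells were the positive control but not used for scaling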
Bfl-1 A1 inh: caspase 3/7 activation in MEF A1-2A-BIM cells, primary screen, A1 inhibitor project, cell-based, luminescence, HTS; AID 2462, 2010; 330,000 tested, 0.066% active; Caspase-Glo 3/7 luminescence, 3 h; percent of clofoctol response, vehicle zero; caspase activation, % (test concentration not listed);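 active means over half of replicate activation scores above 10%, or exactly half above 10 with the replicate mean above 10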
Starred values were filed as active, the others as inactive; u = inconclusive; x = no result given. This is a sample that favours compounds with a hit; in the whole collection about 7.2% have one here.

SMILES	AHR act	Efflux pump inh	VLA-4 inh	ALR inh	SUMO Mot1 rescue	Bfl-1 A1 inh
CCn1c(=O)c(C(=O)NC(C)C)c(O)c2ccccc21	76*	0	19	-1	8	0
Cc1cc(C)nc(NC2=NCC(=O)N2c2cc(Cl)cc(Cl)c2)n1	24	0	-19	-4	139	0
Cc1nc(SCc2nc3ccccc3[nH]2)c2oc3ccccc3c2n1	11	0	7	-4	-13	0
COc1cc(/C=C2\SC(=S)N(NC(=O)c3ccc(O)cc3)C2=O)ccc1O	1	1	0	99*	120	1
COc1ccc2nc(NC(=O)CSc3nnc(C)n3N)sc2c1	15	0	-6	3	305*	-5
O=C(O)C(=O)Nc1ccc(NC(=O)C(c2ccccc2)c2ccccc2)cc1	x	0	25	-10	0	1
CN(C)c1ccc(C2CC(=O)NC3=C2C(=O)CC(C)(C)C3)cc1 (stereo not drawn)	0	0	2	u	-10	0
CCCCCCCCNC(=O)/C(C#N)=C/c1ccc2c(c1)OCCO2	3	0	4	-4	18	1
Cc1ccc2[nH]c3c(=O)n(CC(=O)NCc4ccco4)ncc3c2c1	14	0	2	2	18	0
O=C(NCc1ccco1)c1cc2sccc2n1Cc1ccccc1	0	0	10	93*	-12	1
O=c1[nH]c2cc3c(cc2cc1CN(Cc1cccnc1)C(=S)NCc1ccco1)OCO3	66*	0	-8	-2	x	-1
Cc1c(NC(C)C)c(=O)n(-c2ccccc2)n1C	-1	0	41	97*	14	-1
C=CCn1c(CCC(O)COCCCCC)n[nH]c1=S (stereo not drawn)	1	0	10	96*	-11	0
Cc1ccc(C(C[N+](=O)[O-])n2nc(C)cc2C)cc1 (stereo not drawn)	4	0	12	-2	624*	1
Nc1nc2ccccc2n1/N=C/c1ccc2c(c1)OCO2	15	0	7	-3	-21	-4
O=C(CCNS(=O)(=O)c1cccc2nonc12)NCCc1ccc(Cl)cc1	6	0	22	-3	101	1
C/C(=N\Nc1ncc(Br)cn1)c1cccc([N+](=O)[O-])c1	-6	0	-1	-4	-12	0
O=C(N/N=C/c1c[nH]c2ccccc12)c1ccc2c(c1)OCCO2	48*	0	5	x	-13	-5
Nc1ccc2oc(=O)c(-c3ccccc3)cc2c1	0	0	16	98*	-1	-3
COc1ccc(NS(=O)(=O)c2nnc(NC(=O)c3ccccc3F)s2)cc1	-2	0	8	-1	145	-1
O=C(c1cc2cc(F)ccc2[nH]1)N1CCCC(Nc2ccc(F)cc2)C1 (stereo not drawn)	63*	3	5	7	5	0
COc1ccc(OCC(=O)Nc2ccc3c(c2)nc2n3CCSC2)cc1	-2	0	26	4	12	0
CCOC(=O)c1c(CSc2ccccc2)oc2cc(Br)c(O)c(CN(C)C)c12	4	0	3	82*	149	0
C/C(=N\Nc1nc(C)cc(C)n1)c1ccc(N2CCOCC2)cc1	26	0	27	99*	-1	0
O=C(CNS(=O)(=O)c1ccc(Cl)cc1)NC1CCCCC1	1	0	5	5	14	1
CC(=O)c1c(C(C)=O)c(C)n(-c2nc(-c3ccc(Br)cc3)c(C)s2)c1C	56*	0	9	4	2	1
NC(=S)NNC(=S)Nc1ccccc1	0	0	21	97*	3	0

Assay outcomes as filed in PubChem BioAssay.
